# Key:
# Experiment in all cases: yeast three-hybrid, YBZ-1, SC-Leu-His + 0.5 mM 3-AT, 4 days
# Conditions in all cases: tags: N-Gal4 AD-HA kept; label: inside an RPR1-promoter hybrid RNA with tandem MS2 sites; ssRNA
# PUM1 PUF domain R7-CWP = PUM1 PUF domain R7-CWP (Homo sapiens, UniProt Q14671 828-1176, S1079C;N1080W;E1083P)
# Summary of the method: (§1)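 The interaction score is the log change in variant frequency from input to selection. Scores were computed in log2 with a pseudocount of 1 for absent variants, using Illumina sequencing of PCR-amplified repeat regions. The input came from four days on SC-Leu and the selection from four days on SC-Leu-His + 0.5 mM 3-AT. The cells were strain YBZ-1 (LexA–MS2 coat fusion, HIS3 reporter) co-expressing Pumilio-1 PUF domain libraries and matching RNA elements from a centromeric plasmid.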
# PUM1 PUF domain R4-FNL = PUM1 PUF domain R4-FNL (Homo sapiens, UniProt Q14671 828-1176, N971F;H972N;Q975L)
# Summary of the method: as §1
# PUM1 PUF domain R4-AWP = PUM1 PUF domain R4-AWP (Homo sapiens, UniProt Q14671 828-1176, N971A;H972W;Q975P)
# Summary of the method: as §1
# PUM1 PUF domain R6-RWR = biological target: T1, PUM1 PUF domain R6-RWR (Homo sapiens, UniProt Q14671 828-1176, N1043R;Y1044W;Q1047R)
# T1 sequence: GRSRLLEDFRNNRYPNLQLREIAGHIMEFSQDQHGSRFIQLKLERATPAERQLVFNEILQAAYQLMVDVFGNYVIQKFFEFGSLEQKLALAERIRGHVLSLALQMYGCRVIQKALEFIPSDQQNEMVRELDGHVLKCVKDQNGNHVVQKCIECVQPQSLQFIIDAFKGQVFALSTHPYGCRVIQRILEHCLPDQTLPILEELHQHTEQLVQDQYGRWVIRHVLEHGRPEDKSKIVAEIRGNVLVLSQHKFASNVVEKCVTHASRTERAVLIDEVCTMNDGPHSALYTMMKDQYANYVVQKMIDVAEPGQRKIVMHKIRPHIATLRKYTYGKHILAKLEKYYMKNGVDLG
# Summary of the method: as §1
# PUM1 PUF domain R3-PRE = PUM1 PUF domain R3-PRE (Homo sapiens, UniProt Q14671 828-1176, C935P;Q939E)
# Summary of the method: as §1
# PUM1 PUF domain R3-GHG = PUM1 PUF domain R3-GHG (Homo sapiens, UniProt Q14671 828-1176, C935G;R936H;Q939G)
# Summary of the method: as §1
# PUM1 PUF domain R2-VYP = PUM1 PUF domain R2-VYP (Homo sapiens, UniProt Q14671 828-1176, N899V;Q903P)
# Summary of the method: as §1
# PUM1 PUF domain R5-SEQ = PUM1 PUF domain R5-SEQ (Homo sapiens, UniProt Q14671 828-1176, C1007S;R1008E)
# Summary of the method: as §1
# PUM1 PUF domain R5-KAL = PUM1 PUF domain R5-KAL (Homo sapiens, UniProt Q14671 828-1176, C1007K;R1008A;Q1011L)
# Summary of the method: as §1
# PUM1 PUF domain R5-NIA = PUM1 PUF domain R5-NIA (Homo sapiens, UniProt Q14671 828-1176, C1007N;R1008I;Q1011A)
# Summary of the method: as §1
sequence,measurement,setting,value
GGCUAGAACUAGUGGAUCCCCCGGCGCCCGGCGGCUCGAGCCCGGGUAAGUUUAAAUAGUCUGCAUGCCGCCGGGCGCCAUGCCUGCAGGUCGACUCUAGAAAACAUG,binding signal,PUM1 PUF domain R7-CWP,4.38 log2 enrichment (interaction score)
GGCUAGAACUAGUGGAUCCCCCGGCGCCCGGCGGCUCGAGCCCGGGUAAGUGUAUAUAGUCUGCAUGCCGCCGGGCGCCAUGCCUGCAGGUCGACUCUAGAAAACAUG,binding signal,PUM1 PUF domain R4-FNL,3.56 log2 enrichment (interaction score)
same,binding signal,PUM1 PUF domain R4-AWP,6.43 log2 enrichment (interaction score)
GGCUAGAACUAGUGGAUCCCCCGGCGCCCGGCGGCUCGAGCCCGGGUAAGUGAAAAUAGUCUGCAUGCCGCCGGGCGCCAUGCCUGCAGGUCGACUCUAGAAAACAUG,binding signal,PUM1 PUF domain R6-RWR,4.83 log2 enrichment (interaction score)
GGCUAGAACUAGUGGAUCCCCCGGCGCCCGGCGGCUCGAGCCCGGGUAAGUGUAAAUAGUCUGCAUGCCGCCGGGCGCCAUGCCUGCAGGUCGACUCUAGAAAACAUG,binding signal,PUM1 PUF domain R3-PRE,3.66 log2 enrichment (interaction score)
same,binding signal,PUM1 PUF domain R3-GHG,3.44 log2 enrichment (interaction score)
same,binding signal,PUM1 PUF domain R6-RWR,6.07 log2 enrichment (interaction score)
GGCUAGAACUAGUGGAUCCCCCGGCGCCCGGCGGCUCGAGCCCGGGUAAGUGUAAAAAGUCUGCAUGCCGCCGGGCGCCAUGCCUGCAGGUCGACUCUAGAAAACAUG,binding signal,PUM1 PUF domain R2-VYP,3.97 log2 enrichment (interaction score)
GGCUAGAACUAGUGGAUCCCCCGGCGCCCGGCGGCUCGAGCCCGGGUAAGUGUGAAUAGUCUGCAUGCCGCCGGGCGCCAUGCCUGCAGGUCGACUCUAGAAAACAUG,binding signal,PUM1 PUF domain R5-SEQ,3.78 log2 enrichment (interaction score)
GGCUAGAACUAGUGGAUCCCCCGGCGCCCGGCGGCUCGAGCCCGGGUAAGUGCAAAUAGUCUGCAUGCCGCCGGGCGCCAUGCCUGCAGGUCGACUCUAGAAAACAUG,binding signal,PUM1 PUF domain R6-RWR,1.4 log2 enrichment (interaction score)
GGCUAGAACUAGUGGAUCCCCCGGCGCCCGGCGGCUCGAGCCCGGGUAAGUGUAAGUAGUCUGCAUGCCGCCGGGCGCCAUGCCUGCAGGUCGACUCUAGAAAACAUG,binding signal,PUM1 PUF domain R3-PRE,4.92 log2 enrichment (interaction score)
same,binding signal,PUM1 PUF domain R3-GHG,1.95 log2 enrichment (interaction score)
GGCUAGAACUAGUGGAUCCCCCGGCGCCCGGCGGCUCGAGCCCGGGUAAGUGGAAAUAGUCUGCAUGCCGCCGGGCGCCAUGCCUGCAGGUCGACUCUAGAAAACAUG,binding signal,PUM1 PUF domain R6-RWR,1.16 log2 enrichment (interaction score)
GGCUAGAACUAGUGGAUCCCCCGGCGCCCGGCGGCUCGAGCCCGGGUAAGUGUACAUAGUCUGCAUGCCGCCGGGCGCCAUGCCUGCAGGUCGACUCUAGAAAACAUG,binding signal,PUM1 PUF domain R4-FNL,1.89 log2 enrichment (interaction score)
same,binding signal,PUM1 PUF domain R4-AWP,5.02 log2 enrichment (interaction score)
GGCUAGAACUAGUGGAUCCCCCGGCGCCCGGCGGCUCGAGCCCGGGUAAGUGUCAAUAGUCUGCAUGCCGCCGGGCGCCAUGCCUGCAGGUCGACUCUAGAAAACAUG,binding signal,PUM1 PUF domain R5-KAL,3.48 log2 enrichment (interaction score)
GGCUAGAACUAGUGGAUCCCCCGGCGCCCGGCGGCUCGAGCCCGGGUAAGUGUAAUUAGUCUGCAUGCCGCCGGGCGCCAUGCCUGCAGGUCGACUCUAGAAAACAUG,binding signal,PUM1 PUF domain R3-GHG,1.43 log2 enrichment (interaction score)
GGCUAGAACUAGUGGAUCCCCCGGCGCCCGGCGGCUCGAGCCCGGGUAAGUGUUAAUAGUCUGCAUGCCGCCGGGCGCCAUGCCUGCAGGUCGACUCUAGAAAACAUG,binding signal,PUM1 PUF domain R5-KAL,3.43 log2 enrichment (interaction score)
same,binding signal,PUM1 PUF domain R5-NIA,4.96 log2 enrichment (interaction score)

# — PMC8384837, “Expanding the binding specificity for RNA recognition by a PUF domain”
